Experimental data reported in PubChem BioAssay.
The source made the active and inactive calls. Unless noted, how the calls were made is not given here.

What was measured:
[1] = system: XIP peptide (Xip251-270) binding; test: small-molecule binders of XIP peptide, primary screen, biochemical, small-molecule microarray, fluorescence 635/667 nm, 0.1 µg/mL protein (AID 1182); conditions: fluorescent protein binding, 635 nm, higher = more signal, called active from +8 up or from −8 down
[2] = system: XIP peptide (Xip251-270); test: small-molecule binders of XIP peptide, primary screen, biochemical, small-molecule microarray, fluorescence 635/667 nm, 0.5 µg/mL protein (AID 1183); conditions: small-molecule microarray binding, fluorescence 635 nm; higher = more signal
[3] = Plasmodium falciparum growth inhibition, primary screen, strain 3D7, DAPI fluorescence, 100 nL (AID 1184);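 further: parasites grown inside human red blood cells in medium with human serum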; conditions: P. falciparum 3D7 growth, 3 d, higher = more signal
[4] = target: Homeobox protein Hox-A13 (Mus musculus) (UniProt Q62424); test: inhibitors of HoxA13-DNA binding, primary screen, biochemical, fluorescence polarization, labeled oligonucleotide (AID 1185); conditions: 15 min, higher = more signal, called active from +8 up or from −8 down
[5] = inhibitors of hydroxyurea-induced Chk1 phosphorylation, primary screen, imaging, HeLa, phospho-Chk1 antibody, percent positive cells (AID 1186); conditions: hydroxyurea-induced phospho-Chk1 immunofluorescence imaging, higher = more signal
[6] = inhibitors of hydroxyurea-induced Chk1 phosphorylation, primary screen, imaging, HeLa, phospho-Chk1 nuclear intensity (AID 1187); conditions: hydroxyurea-induced phospho-Chk1 immunofluorescence imaging, higher = more signal

Homeobox protein Hox-A13 (Mus musculus), sequence (Q62424 whole entry, looked up): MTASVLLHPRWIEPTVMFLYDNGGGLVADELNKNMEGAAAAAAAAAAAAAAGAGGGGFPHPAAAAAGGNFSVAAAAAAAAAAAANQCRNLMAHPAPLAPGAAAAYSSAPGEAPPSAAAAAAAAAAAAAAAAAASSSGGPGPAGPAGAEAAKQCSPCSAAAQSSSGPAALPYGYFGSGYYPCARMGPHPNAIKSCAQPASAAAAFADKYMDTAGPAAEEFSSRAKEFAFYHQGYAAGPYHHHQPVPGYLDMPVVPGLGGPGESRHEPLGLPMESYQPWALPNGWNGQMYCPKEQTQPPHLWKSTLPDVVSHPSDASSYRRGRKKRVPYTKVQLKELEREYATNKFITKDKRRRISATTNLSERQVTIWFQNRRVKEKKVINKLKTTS

In the case of `O=C1O[C@H](c2ccccc2)[C@H](c2ccccc2)N2[C@H]1[C@@H](C(=O)Nc1nc3ccccc3s1)[C@]1(C(=O)Nc3ccc(C#CC4=CCCCC4)cc31)[C@H]2c1ccc(OCCO)cc1`, the composite z-score [1] is reported as -0.172 (inactive), the composite z-score [2] is reported as 0.656 and the z-score [3] is reported as -0.985. The z-score [4] was -11.7 (active), the z-score [5] was 0.0032 (inactive) and the z-score [6] was -0.515 (inactive).
In the case of `O=C(NCc1ccccc1)[C@@H]1c2ccccc2C(=O)N(Cc2cc(F)cc(C(F)(F)F)c2)[C@H]1c1ccc(CO)cc1`, the composite z-score [1] is reported as 0.818 (inactive), the composite z-score [2] is reported as 0.941 and the z-score [3] is reported as -0.0341. The z-score [4] was -2.88 (inactive), the z-score [5] was -1.07 (inactive) and the z-score [6] was -1.29 (inactive).
In the case of `C=CCC(OC(C)=O)[C@@H]1[C@@H](N(Cc2cc3ccccc3o2)C(=O)c2cccc3ccccc23)c2cc(OCCCO)ccc2N1C(=O)Cc1ccc(OC)cc1` (some centres not stated), the composite z-score [1] is reported as 0.1 (inactive), the composite z-score [2] is reported as -0.208 and the z-score [3] is reported as -2.37. For the same compound, the z-score [4] was -3.31 (inactive), the z-score [5] was 0.821 (inactive) and the z-score [6] was 0.775 (inactive).
With `Cc1cccc(/C=C/C=O)c1` the composite z-score [1] was 0.43 (inactive), the composite z-score [2] was 0.838 and the z-score [3] was 0.787. For the same compound, the z-score [4] was -1.05 (inactive), the z-score [5] was 0.381 (inactive) and the z-score [6] was 0.412 (inactive).
For `O=c1cccc(-c2ccc3ccccc3c2)o1`, the composite z-score [1] was -0.644 (inactive), the composite z-score [2] was -0.688 and the z-score [3] was 1. For the same compound, the z-score [4] was -1 (inactive), the z-score [5] was -0.319 (inactive) and the z-score [6] was -0.587 (inactive).
For `CC(C)C[C@@H]1NC(=O)[C@@H]2C[C@H](C(=O)NCCCCN(C)C)[C@H](c3ccc(O)cc3)N2C1=O`, the composite z-score [1] was -0.0862 (inactive), the composite z-score [2] was 0.937 and the z-score [3] was -0.06. For the same compound, the z-score [4] was -1.49 (inactive), the z-score [5] was 0.326 (inactive) and the z-score [6] was 0.219 (inactive).
For `COc1cc2c(cc1O)C(c1ccc(CN3CCCC3)cc1)N(Cc1sc3ccccc3c1Cl)CC2` (configuration not stated), the composite z-score [1] was 0.656 (inactive), the composite z-score [2] was 0.879 and the z-score [3] was -1.58. The z-score [4] was -5.24 (inactive), the z-score [5] was 0.356 (inactive) and the z-score [6] was 0.653 (inactive).
With `NC(=O)NCC#Cc1ccc2c(c1)[C@]1(C(=O)N2)[C@H](C(=O)NC[C@H](O)c2ccccc2)[C@H]2C(=O)O[C@H](c3ccccc3)[C@H](c3ccccc3)N2[C@@H]1c1ccccc1OCCO` the composite z-score [1] was 0.635 (inactive), the composite z-score [2] was 0.799 and the z-score [3] was -1.32. For the same compound, the z-score [4] was -3.41 (inactive), the z-score [5] was -0.228 (inactive) and the z-score [6] was -0.374 (inactive).
For `[N-]=[N+]=Nc1ccccc1[C@H]1OC(c2ccc(OCCCO)cc2)=N[C@@]1(CCS(=O)(=O)c1ccccc1)C(=O)N1CCOCC1`, the composite z-score [1] was 1.72 (inactive), the composite z-score [2] was 0.562 and the z-score [3] was -2.04. For the same compound, the z-score [4] was -1.14 (inactive), the z-score [5] was -0.0149 (inactive) and the z-score [6] was 0.0382 (inactive).
In the case of `C=C[C@@H](C)[C@@H](OC(=O)Nc1ccc(OC)cc1)c1ccc(O)c2ccccc12`, the composite z-score [1] is reported as 1.36 (inactive), the composite z-score [2] is reported as -0.0477 and the z-score [3] is reported as -1.65. The z-score [4] was -3.38 (inactive), the z-score [5] was 0.453 (inactive) and the z-score [6] was 0.196 (inactive).
With `COc1ccc(C(O)C2C=CC3C(=O)N(c4ccccc4)C(=O)C3N2Nc2ccccc2)c2ccccc12` (configuration not stated) the composite z-score [1] was 2.31 (inactive), the composite z-score [2] was 0.573 and the z-score [3] was -0.182. For the same compound, the z-score [4] was -1.28 (inactive), the z-score [5] was -0.0153 (inactive) and the z-score [6] was -0.861 (inactive).
For `CC(C)[C@H]1COC(=O)N1C(=O)[C@H]1[C@@H](c2ccccc2)N(c2ccccc2)O[C@@H]1C`, the composite z-score [1] was 0.223 (inactive), the composite z-score [2] was 0.267 and the z-score [3] was 0.0321. For the same compound, the z-score [4] was -3.46 (inactive), the z-score [5] was -0.965 (inactive) and the z-score [6] was -1.2 (inactive).
With `C=C(C(=O)CC[C@H](OC(=O)c1cccnc1)c1ccccc1OCCO)C(C)C` the composite z-score [1] was 0.698 (inactive), the composite z-score [2] was 0.564 and the z-score [3] was -2.3. The z-score [4] was -4.71 (inactive), the z-score [5] was 0.321 (inactive) and the z-score [6] was 0.0728 (inactive).
With `C=C(COC)C(=O)CC[C@@H](OC(=O)c1ccccc1-c1ccccc1C(=O)O)c1ccc(CO)o1` the composite z-score [1] was -0.5 (inactive), the composite z-score [2] was 0.633 and the z-score [3] was 1.47. For the same compound, the z-score [4] was -4.32 (inactive), the z-score [5] was 1.37 (inactive) and the z-score [6] was 0.477 (inactive).
For `COC(=O)c1c(CC[C@@H](CO)NC(=O)Nc2ncn[nH]2)oc(C(=O)Cc2ccccc2)c1C(=O)OC`, the composite z-score [1] was 0.782 (inactive), the composite z-score [2] was 0.883 and the z-score [3] was 0.654. For the same compound, the z-score [4] was -2.98 (inactive), the z-score [5] was 0.498 (inactive) and the z-score [6] was -0.15 (inactive).
In the case of `COC(=O)[C@@]1(Cc2ccc(OC)cc2)[C@H]2c3cc(C(=O)N4CCCC4)n(CCN4CCOCC4)c3C[C@H]2CN1C(=O)c1ccccc1`, the composite z-score [1] is reported as 1.11 (inactive), the composite z-score [2] is reported as 0.0956 and the z-score [3] is reported as -1.17. For the same compound, the z-score [4] was -5.18 (inactive), the z-score [5] was 0.778 (inactive) and the z-score [6] was 0.485 (inactive).
For `C=CCNC(=O)[C@H]1[C@@H]2C(=O)O[C@@H](c3ccccc3)[C@@H](c3ccccc3)N2[C@@H](c2ccc(O)cc2)[C@]12C(=O)Nc1ccc(C#Cc3ccc(OC)cc3)cc12`, the composite z-score [1] was 0.292 (inactive), the composite z-score [2] was 0.779 and the z-score [3] was -0.785. The z-score [4] was -1.91 (inactive), the z-score [5] was 0.0407 (inactive) and the z-score [6] was 0.277 (inactive).
